From PubChem BioAssay (NCATS)
Records with an inconclusive call do not appear. Activity calls are given as the source filed them. The call rests on the fitted dose curve; in most records, active means well fitted cell-killing curve with a large enough effect; inconclusive means small, poorly fitted or top-dose-only effect, or effect the other way; inactive means flat fitted curve, though single readings scatter.

Tests used:
Assay in all cases: Primary qHTS to identify gynecologic anti-cancer compounds using libraries of approved drugs and bioactive compounds (AID 1345084); further: nearly all actives have a fitted effect of over 55% in size
Conditions in all cases: Gynecologic cancer cell panel viability, ATPlite luminescence, 48 h; series mostly up to 57.5 µM
[1] = system: JEG-3
How it was run: (§1)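 Five-concentration response, 48 h; readout is ATP-driven luciferase luminescence.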

[2] = system: OV90
How it was run: as §1

[3] = system: PA-1
How it was run: as §1

[4] = system: SKOV3
How it was run: as §1

[5] = system: Tov-21-G
How it was run: as §1

[6] = system: Tov112D
How it was run: as §1
On the % scale 0 is the no-effect control and ±100 the full control effect.

O=C(/C=C\c1ccc(O)cc1)N[C@@H](Cc1ccc(O)cc1)C(=O)O
inactive: Potency [1] | Potency [2] | Potency [3] | Potency [4] | Potency [5] | Potency [6]

COc1ccc(-n2[nH]c(=O)c3[nH]c4cc(Cl)ccc4c(=O)c3c2=O)c(C)c1
inactive: Potency [1] | Potency [2] | Potency [3] | Potency [4] | Potency [5] | Potency [6]

CC(=O)N[C@H]1[C@H](O[C@H]2CC[C@@]3(C)C(CC[C@]4(C)C3CC=C3[C@@H]5CC(C)(C)CC[C@]5(C(=O)OC5OCC(O)C(O)C5O)CC[C@]34C)C2(C)C)O[C@H](COC2OC(C)C(O)C(OC3OC(C)C(O)C(O)C3O)C2O)[C@@H](O)[C@@H]1O (stereo partly drawn)
inactive: activity change, negative = cytotoxicity [1] 1.81% [at 11.6 µM] | activity change, negative = cytotoxicity [2] 3.41% [at 11.6 µM] | activity change, negative = cytotoxicity [3] 5.97% [at 11.6 µM] | activity change, negative = cytotoxicity [4] 2.42% [at 11.6 µM] | activity change, negative = cytotoxicity [5] 2.63% [at 11.6 µM] | activity change, negative = cytotoxicity [6] 7.32% [at 11.6 µM]

CC(=O)O[C@@H](CO[C@@H]1O[C@H](CO)[C@H](O)[C@H](O)[C@H]1O)[C@]1(C)C=C2CC[C@@H]3C(C)(C)[C@@H](O)CC[C@@]3(C)[C@@H]2CC1
inactive: Potency [1] | Potency [2] | Potency [3] | Potency [4] | Potency [5] | Potency [6]

COC(=O)C1=CO[C@@H](O[C@@H]2O[C@H](CO)[C@@H](O)[C@H](O)[C@H]2O)[C@@H]2[C@@](C)(O)[C@@H](OC(=O)/C=C/c3ccc(O)cc3)C[C@]12O
inactive: Potency [1] | Potency [2] | Potency [3] | Potency [4] | Potency [5] | Potency [6]

CCOCc1nc2c(N)nc3ccccc3c2n1CC(C)(C)O
inactive: Potency [1] | Potency [2] | Potency [3] | Potency [4] | Potency [5] | Potency [6]

COc1ccc(CNC(=O)c2cc(-c3cncc(C)c3)ncc2-c2nccs2)nc1OC
inactive: Potency [1] | Potency [2] | Potency [3] | Potency [4] | Potency [5] | Potency [6]

COc1cc2c3c(cc4ccccc4c3c1O)NC2=O
inactive: Potency [1] | Potency [2] | Potency [3] | Potency [4] | Potency [5] | Potency [6]

CC(C)c1ccc(CO)cc1O[C@@H]1O[C@H](CO)[C@@H](O)[C@H](O)[C@H]1O
inactive: Potency [1] | Potency [2] | Potency [3] | Potency [4] | Potency [5] | Potency [6]

Nc1nc2c(ncn2[C@@H]2O[C@@H]3COP(=O)(O)O[C@H]3[C@H]2O)c(=O)[nH]1
inactive: Potency [1] | Potency [2] | Potency [3] | Potency [4] | Potency [5] | Potency [6]

COC1/C=C/C(C)(O)C(SCC(N)C(=O)O)CC(=O)OC(C)C(C)CC/C=C/1C (stereo not drawn)
inactive: Potency [1] | Potency [2] | Potency [3] | Potency [4] | Potency [5] | Potency [6]

C=CC[C@]12C[C@@H](OC)C(=O)C(OC)=C1O[C@@H](c1cc(OC)c3c(c1)OCO3)[C@@H]2C
inactive: Potency [1] | Potency [2] | Potency [3] | Potency [4] | Potency [5] | Potency [6]

Cc1cc2c(c(=O)[nH]1)OC(C(O)CC(C)C)O2 (stereo not drawn)
inactive: Potency [1] | Potency [2] | Potency [3] | Potency [4] | Potency [5] | Potency [6]

CC1(O)CC(O)C2(O)C=COC(O[C@@H]3O[C@H](CO)[C@@H](O)[C@H](O)[C@H]3O)C12 (stereo partly drawn)
inactive: Potency [1] | Potency [2] | Potency [3] | Potency [4] | Potency [5] | Potency [6]

CC(=O)O[C@@H]1c2c(C)coc2C(=O)[C@@]23O[C@@H]2CC[C@H](C)[C@@]13C
inactive: Potency [1] | Potency [2] | Potency [3] | Potency [4] | Potency [5] | Potency [6]

CCCC(=O)C1CCN(c2ncnc3c2CN(C(=O)c2ccc(-c4ccccc4)cc2)CC3)CC1
inactive: Potency [1] | Potency [2] | Potency [3] | Potency [4] | Potency [5] | Potency [6]

CC1OC(OC2CCC3(C)C(CCC4(C)C3CC=C3C5CC(C)(C)CCC5(C(=O)OC5OC(CO)C(O)C(O)C5O)CCC34C(=O)O)C2(C)C)C(O)C(O)C1O (stereo not drawn)
inactive: Potency [1] | Potency [2] | Potency [3] | Potency [4] | Potency [5] | Potency [6]

COC1CC(OC2CCC3(C)C(=CCC4C3C(OC(C)=O)C(OC(=O)/C=C/c3ccccc3)C3(C)C(C(C)O)CCC43O)C2)OC(C)C1OC1CC(OC)C(OC2OC(C)C(OC3OC(CO)C(O)C(O)C3O)C(OC)C2O)C(C)O1 (stereo not drawn)
inactive: activity change, negative = cytotoxicity [1] -8.61% [at 6.55 µM] | activity change, negative = cytotoxicity [2] -2.22% [at 6.55 µM] | activity change, negative = cytotoxicity [3] -0.704% [at 6.55 µM] | activity change, negative = cytotoxicity [4] -8.31% [at 6.55 µM] | activity change, negative = cytotoxicity [5] 9.97% [at 6.55 µM] | activity change, negative = cytotoxicity [6] 2.28% [at 6.55 µM]
